Compounds with a hit are over-represented: about 6.9% of the library has one in this group of screens.
SW480 rereplic: DNA re-replication induction in SW480 cells; SW480 DNA re-replication, Hoechst DNA content imaging, 48 h; Potency, µM (titrated, usually from 46.1 µM), for inactives: at the top dose re-replication activation, most hits filed as activators; actives 1.8% (n = 340,000); AID 624297; also: potency is read from the fitted curve at half-maximal effect; % of control where 0% means no effect; nearly all actives have a fitted effect of over 55% in size
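Image-based DNA-content assay: after two days of treatment, nuclei were labelled with the DNA dye Hoechst and imaged, and hits were compounds raising the count of nuclei showing high fluorescence intensity.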
Vif-A3G inh: blocks the Vif interaction with human APOBEC3G | Q9HC16 | HeLa A3G-eYFP + Vif (tagged APOBEC3G with the HIV-1 protein that degrades it), YFP fluorescence, overnight | Potency, µM (doses to about 46.1 µM), for inactives: at the highest dose activity, negative = active, hits mostly inhibitors | actives 0.076% (n = 410,000); also: potency is read from the fitted curve at half-maximal effect; % is scaled to controls: 0 for no effect and ±100 for the full control effect; nearly all actives have a fitted effect of over 60% in size
Target sequence (Q9HC16 whole entry, looked up): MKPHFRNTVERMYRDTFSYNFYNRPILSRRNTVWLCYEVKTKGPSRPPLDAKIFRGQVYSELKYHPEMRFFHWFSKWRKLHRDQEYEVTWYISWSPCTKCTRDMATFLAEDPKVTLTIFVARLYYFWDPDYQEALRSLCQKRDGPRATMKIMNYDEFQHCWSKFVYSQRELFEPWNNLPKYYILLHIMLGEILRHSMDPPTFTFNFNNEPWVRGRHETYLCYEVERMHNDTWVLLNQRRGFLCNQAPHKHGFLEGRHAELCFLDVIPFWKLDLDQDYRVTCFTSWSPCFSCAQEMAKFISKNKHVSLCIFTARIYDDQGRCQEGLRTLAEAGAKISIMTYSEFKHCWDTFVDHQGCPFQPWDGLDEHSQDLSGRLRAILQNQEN
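HeLa cells stably expressing Vif and C-terminally eYFP-tagged A3G, seeded overnight at 37 deg C, then exposed to compound by pintool overnight at 37 deg C. Rise in yellow fluorescence (Ex 488/Em 500-530, Acumen) marks blocked Vif-driven A3G degradation.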
MCF10A rerep: inducers of DNA re-replication in MCF 10A breast cells | Potency, µM (titrated, usually from 46.1 µM), inactives show at the top dose activity, positive = re-replication, most hits filed as activators | MCF 10A DNA re-replication, Hoechst nuclear intensity, 48 h | actives 2.9% (n = 350,000); also: potency is read from the fitted curve at half-maximal effect; % of control where 0% means no effect; nearly all actives have a fitted effect of over 50% in size
IL1B secr inh: inhibitors of inflammasome signaling (IL-1 beta secretion). THP-1 LPS/ATP IL-1B secretion, AlphaLISA, 16 h; hits give low values. activity change, % at 57.5 µM. actives 4.7% (n = 360,000). AID 743279; in the data active = activity change below about -50%; inconclusive = mostly about -30% to -49%; also: % is scaled to controls: 0 for no effect and ±100 for the full control effect
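THP-1 cells pretreated 1 hr with compounds (up to 57.5 uM final), then stimulated with LPS (250 ng/mL final) plus ATP (1.25 mM final); secreted IL-1B measured by AlphaLISA after 16 hr, decreased signal indicating inhibition.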
Vif-A3F inh: inhibitors of Vif-A3F interaction | HeLa A3F-eYFP + Vif (tagged APOBEC3F with the HIV-1 protein that degrades it), YFP fluorescence increase | Potency, µM (titrated, usually from 46.1 µM), inactives show at the top dose activity, negative = active | actives 0.2% (n = 390,000) | AID 602313; also: potency is read from the fitted curve at half-maximal effect; % of control where 0% means no effect; nearly all actives have a fitted effect of over 65% in size
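HeLa cells stably expressing A3F-eYFP plus Vif, plated and incubated overnight at 37 deg C, then exposed to compounds overnight at 37 deg C. Blocked degradation read as raised yellow fluorescence (Ex 488/Em 500-530).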
Giardia killer: kills Giardia lamblia; AID 540267; actives 0.15% (n = 340,000); activity change, % at 7.66 µM, hits read low; Giardia lamblia trophozoite viability; in the data active = activity change below about -80%; inconclusive = between about -30% and that limit;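 also: parasites exposed to compound for two days anaerobically before the ATP read; % is scaled to controls: 0 for no effect and ±100 for the full control effect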
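Luminescence from cellular ATP indicates surviving trophozoites (100 cells/well) following 48 hrs anaerobic compound treatment at 37 deg C; signal develops 15-30 min at room temperature.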
The depositor's hits bear a star. Unless noted, calls follow the shape of the dose curve; as a rule, active = well fitted curve in the direction sought with a large enough effect; inconclusive = small, poorly fitted or top-dose-only effect, or another doubt; inactive = no such curve, though single readings can be large; an effect the other way counts as inactive or inconclusive.

Results for Cc1cccc(OCC(=O)Nc2ccc(N3CCN(C(=O)c4ccccc4)CC3)cc2)c1 ?
SW480 rereplic: -3.4%; Vif-A3G inh: 2.5%; MCF10A rerep: inconclusive; IL1B secr inh: -68.0*; Vif-A3F inh: -1.2%; Giardia killer: 6.1

Results for COC(=O)c1cccc(NS(=O)(=O)c2ccc(OC)c(OC)c2)c1C ?
SW480 rereplic: -3.1%; Vif-A3G inh: 0.5%; MCF10A rerep: 1.0%; IL1B secr inh: 0.0; Vif-A3F inh: 1.5%; Giardia killer: 1.7

Results for O=C(CN(c1cc(C(F)(F)F)ccc1Cl)S(=O)(=O)c1ccccc1)NCCc1ccccc1 ?
Vif-A3G inh: -0.6%; Vif-A3F inh: 9.1%

Results for COc1ccccc1C1C=C(c2ccc(Cl)cc2)Nc2nc(-c3ccc(Cl)cc3)nn21 (centres undefined) ?
Vif-A3G inh: 2.7%; Vif-A3F inh: -6.8%

What do the screens show for `COc1ccc(C)cc1S(=O)(=O)Nc1cccc(-c2ccc(N3CCCC3)nn2)c1`?
Vif-A3G inh: 0.3%; Vif-A3F inh: -4.4%

Results for CCOC(=O)CSc1nc2cc(OC)c(OC)cc2c2nc(-c3ccccc3)nn12 ?
Vif-A3G inh: -2.9%; Vif-A3F inh: -5.6%

How did COc1ccc(NCC(O)COc2ccc(C(C)(C)C)cc2)cc1 (centres undefined) do in these assays?
SW480 rereplic: 12.1%; Vif-A3G inh: -5.2%; MCF10A rerep: inconclusive; IL1B secr inh: -65.3*; Vif-A3F inh: 1.9%; Giardia killer: -5.9

How did CC(=O)N1CCN(c2ccc(NC(=O)c3ccc(Cl)c([N+](=O)[O-])c3)cc2)CC1 do in these assays?
SW480 rereplic: 0.2%; Vif-A3G inh: -4.3%; MCF10A rerep: inconclusive; IL1B secr inh: -52.4*; Vif-A3F inh: 5.0%; Giardia killer: 5.0

How did Clc1ccc2nnnc(-c3ccccc3)c2c1 do in these assays?
SW480 rereplic: inconclusive; Vif-A3G inh: inconclusive; MCF10A rerep: 3.26µM*; IL1B secr inh: -99.6*; Vif-A3F inh: inconclusive; Giardia killer: -7.1

What do the screens show for `Cc1cc(/C=C/c2ccnc3ccccc23)ccc1N`?
Vif-A3G inh: 10µM*

How did COc1ccccc1C(=O)NCC(c1cccs1)N1CCc2ccccc21 (centres undefined) do in these assays?
SW480 rereplic: 13.6%; Vif-A3G inh: -0.1%; MCF10A rerep: 18.4µM*; IL1B secr inh: -0.6; Vif-A3F inh: -20.5%; Giardia killer: -12.5

Results for CN(C)CCOc1ncnc2c1oc1ccccc12 ?
SW480 rereplic: -4.1%; Vif-A3G inh: -0.1%; MCF10A rerep: 6.1%; IL1B secr inh: -8.5; Vif-A3F inh: 1.5%; Giardia killer: -21.2

How did O=C(CCCCn1c(=O)c2ccccc2n(CC(=O)Nc2ccc(F)cc2F)c1=O)NCc1ccccc1Cl do in these assays?
Vif-A3G inh: 1.8%; Vif-A3F inh: -0.2%

Results for COC(=O)c1ccccc1NC(=O)N1CCN(S(=O)(=O)c2ccc(Cl)cc2)CC1 ?
SW480 rereplic: 9.2µM*; Vif-A3G inh: -0.6%; MCF10A rerep: inconclusive; IL1B secr inh: 3.2; Vif-A3F inh: 2.1%; Giardia killer: 20.0

Results for Cc1ccc2c(Sc3ccc(Cl)cc3)c(C(=O)NCCC(C)C)[nH]c2c1 ?
Vif-A3G inh: 0.2%; Vif-A3F inh: -2.8%

How did COc1cc2c(cc1OC)C(c1ccco1)CC(=O)N2 (centres undefined) do in these assays?
SW480 rereplic: -21.9%; Vif-A3G inh: 1.7%; MCF10A rerep: -0.8%; IL1B secr inh: 5.5; Vif-A3F inh: -5.0%; Giardia killer: -3.0

What do the screens show for `Cc1ccccc1-n1c(SCc2cccc(F)c2)nc2[nH]ncc2c1=O`?
SW480 rereplic: 7.0%; Vif-A3G inh: -6.9%; MCF10A rerep: 15.3%; IL1B secr inh: -74.1*; Vif-A3F inh: -1.2%; Giardia killer: 5.6

How did CCN(CC)C(=O)[C@H]1CC(CC(=O)NCCC2=CCCCC2)C(=O)N2CCc3c([nH]c4ccc(OC)cc34)[C@]12C (some centres undefined) do in these assays?
SW480 rereplic: -7.5%; Vif-A3G inh: -4.8%; MCF10A rerep: -23.3%; IL1B secr inh: inconclusive; Vif-A3F inh: 6.8%; Giardia killer: -24.9

What do the screens show for `O=[N+]([O-])/C=C\c1ccc(N2CCCC2)c(F)c1`?
SW480 rereplic: 18.4µM*; Vif-A3G inh: inconclusive; MCF10A rerep: 18.4µM*; IL1B secr inh: -55.5*; Vif-A3F inh: 25.1µM*; Giardia killer: -29.8

Results for Cc1ccc(-n2c(C)cc(/C=C3/C(=N)N4C(c5ccccc5)=CSC4=NC3=O)c2C)cc1 ?
SW480 rereplic: 2.2%; Vif-A3G inh: 1.5%; MCF10A rerep: inconclusive; IL1B secr inh: 12.8; Vif-A3F inh: -6.7%; Giardia killer: 25.7

What do the screens show for `CN(Cc1ccccc1)c1nc(N)c([N+](=O)[O-])c(NCc2ccccc2)n1`?
SW480 rereplic: -1.7%; Vif-A3G inh: -20.0%; MCF10A rerep: inconclusive; IL1B secr inh: -51.1*; Vif-A3F inh: 1.4%; Giardia killer: -11.9

What do the screens show for `COc1ccc(N2CCN(S(=O)(=O)c3ccc4c(c3)CCCC4)CC2)c([N+](=O)[O-])c1`?
SW480 rereplic: -4.2%; Vif-A3G inh: -2.7%; MCF10A rerep: -10.1%; IL1B secr inh: -61.8*; Vif-A3F inh: -4.3%; Giardia killer: 6.6

Results for CN(Cc1ccc(F)cc1)C(=O)c1cccc(S(=O)(=O)N2CCN(Cc3ccccc3)CC2)c1 ?
SW480 rereplic: inconclusive; Vif-A3G inh: -0.7%; MCF10A rerep: 21.8%; IL1B secr inh: -60.9*; Vif-A3F inh: -11.3%; Giardia killer: -2.6

Results for CC(C)(C)n1ncc2c(=O)n(Cc3ccc(F)cc3F)cnc21 ?
Vif-A3G inh: -3.4%

How did Cc1sc2nc(C3CC3)nc(SCC(=O)N3CCc4ccccc4C3)c2c1C do in these assays?
SW480 rereplic: 2.8%; Vif-A3G inh: -1.9%; MCF10A rerep: inconclusive; IL1B secr inh: -75.5*; Vif-A3F inh: -0.7%; Giardia killer: 1.1

What do the screens show for `Cc1ccc(OCCCCNC2CCCCC2)c(C)c1`?
SW480 rereplic: inconclusive; Vif-A3G inh: 0.8%; MCF10A rerep: 25.8%; IL1B secr inh: -62.7*; Vif-A3F inh: 3.9%; Giardia killer: 3.0

What do the screens show for `CN(C)c1ccc(/C=C(\C#N)c2ccccn2)cc1`?
SW480 rereplic: 15.8%; Vif-A3G inh: -5.8%; MCF10A rerep: 10.4%; IL1B secr inh: -10.0; Vif-A3F inh: inconclusive; Giardia killer: -98.4*

What do the screens show for `CC(Sc1nc(-c2ccccc2)cc(C(F)(F)F)n1)C(=O)N1CCCCC1` (centres undefined)?
SW480 rereplic: inconclusive; Vif-A3G inh: -0.5%; MCF10A rerep: 20.6µM*; IL1B secr inh: -12.9; Vif-A3F inh: -3.2%; Giardia killer: -1.1

How did Nc1cc(OC(=O)c2c(F)cccc2Cl)nn1S(=O)(=O)c1ccccc1 do in these assays?
SW480 rereplic: -17.3%; Vif-A3G inh: -24.1%; MCF10A rerep: inconclusive; IL1B secr inh: -93.5*; Vif-A3F inh: 9.8%; Giardia killer: -15.4
